Our source for the Potency values is PubChem BioAssay (Tox21).

Results filed as inconclusive are left out. A call without a number means that no potency is given here. Active and inactive are the calls of the source. Calls come from the whole dose curve; as a rule, active = well fitted cell-killing curve with a large enough effect in the repeat runs; inconclusive = weak or mixed curves, or effect the other way; inactive = flat fitted curve, though single readings scatter.

The nature of this test: qHTS assay to identify small molecule agonists of the sonic hedgehog signaling (Shh) pathway - cell viability counter screen (AID 1259366). Note: nearly all actives have a fitted effect of over 50% in size. The note with it: NIH/3T3 Gli1-Luc viability, CellTiter-Fluor, 24 h; series mostly up to 92.4 µM. The source says: National Center for Advancing Translational Sciences [NCATS]
NIH Chemical Genomics Center [NCGC]
U.S. Environmental Protection Agency [EPA]
National Institutes of Environmental Health Sciences [NIEHS]
National Toxicology Program [NTP]
U.S. Food and Drug Administration [FDA]
The sonic hedgehog (Shh) pathway is essential for normal embryonic development. Dysregulation of the Shh pathway can cause severe developmental defects in organs. Therefore chemicals that interfere with the pathway are potential developmental toxicants. A cell line designated 3T3Gli1-Luc (DMB/OARSA/CFSAN/FDA, Laurel, MD), a NIH/3T3 derived clone containing stably integrated Gli1-Luc reporter is used to detect chemical interference of the Shh pathway, by changes in the expression of the firefly Luc gene under the control of the Gli1 transcriptional response element. This cell line was used to screen Tox21 libraries for identifying and prioritizing the potential developmental toxicants that interfere Shh pathway. The cytotoxicity of the compounds was tested in parallel by measuring the cell viability using CellTiter-Fluor assay system (Promega, Madison, WI) in the same wells.
Tox21 Assay Protocol Summary:
3T3 Gli1-Luc cells were dispensed at 2,000 per well in 5uL of culture medium into white solid bottom 1536-well plates (Greiner Bio-One, Monroe, NC) using a Multidrop Combi (Thermo Scientific, Waltham, MA) dispenser. The assay plates were incubated at 37 C and 5% CO2 for 4hr, and then 23nL of compounds dissolved in DMSO and positive control were transferred using a Pintool station (Wako, San Diego, CA). The assay plates were incubated at 37C and 5% CO2 for 24hr. For viability read, after 23hr of compound treatment, 1uL of CellTiter-Fluor reagent (Promega Corporation, Madison, WI) was added to each well of the assay plates using Flying Reagent Dispenser (FRD, Aurora Discovery, San Diego, CA) and incubated the assay plates at 37C for 1hr. The fluorescence signal was quantified using a ViewLux plate reader (Perkin Elmer, Shelton, CT).
Take `Nc1ccc(C(=O)Oc2ccccc2)c(O)c1`: the Potency entry was “inactive”. In the case of `CC(C)(C(=O)O)c1ccc(C(O)CCCN2CCC(C(O)(c3ccccc3)c3ccccc3)CC2)cc1` (stereo not given) it was “inactive”. Regarding `CC/C=C/CCO`, the Potency entry was “inactive”. Then `CCN(CCCCOC(=O)c1ccc(OC)c(OC)c1)C(C)Cc1ccc(OC)cc1` (stereo not given), with “inactive”; and `S=c1[nH][nH]c(=S)s1`, with “inactive”; and `Nc1ncnc2c1ncn2[C@@H]1O[C@H](CO)[C@@H](O)[C@H]1O`, with “inactive”.

Turning to `Cc1nc(C)c(C)nc1C`, the Potency result is “inactive”. Take `CNc1ccccc1`: the Potency result is “inactive”. Then `Clc1nc2ccccc2nc1Cl`, with “inactive”; and `C/C=C1\[C@H]2C=C(C)C[C@]1(N)c1ccc(=O)[nH]c1C2`, with “inactive”; and `O=S(=O)(O)c1cc(Cl)c(Cl)cc1Cl`, with “inactive”. On to `Clc1cccc(C(c2ccc3nc[nH]c3c2)n2ccnc2)c1` (stereo not given), for which the Potency result is “inactive”. Then `Oc1ccc(Oc2ccccc2)cc1`, with “inactive”; and `Cc1c(-c2cccnc2)c2ccccc2n1CCCCC(=O)O`, with “inactive”. Regarding `Cc1cccc(C)c1NC(=O)CN1CCCC1`, the Potency entry was “inactive”. On to `O=C(OCCN1CCOCC1)c1cccnc1Nc1cccc(C(F)(F)F)c1`, for which the Potency entry was “inactive”. In the case of `CC(C(=O)O)c1ccc2c(c1)Cc1cccnc1O2` (stereo not given) it was “inactive”; in that of `Cc1ccc2ccccc2c1[N+](=O)[O-]`, “inactive”; in that of `CCC[Si](OC)(OC)OC`, “inactive”. Then `CCCC(=O)OCCC(C)C`, with “inactive”; and `CCOc1ccc2c(c1)C(C)CC(C)(C)N2` (stereo not given), with “inactive”. In the case of `O=[N+]([O-])c1ccc(Cl)cc1Cl` it was “inactive”; in that of `O=c1[nH][nH]c2ccccc12`, “inactive”; in that of `CC1(C)[C@@H]2CC[C@]3(C2)[C@@H]1C(=O)CCC3(C)C`, “inactive”. In the case of `CCC(C)CCCC(C)(C)O` (stereo not given), the Potency result was “inactive”.

`C=C[Si](OCC)(OCC)OCC`: the Potency result is “inactive”. Then `CCCCOC(=O)C(C)Oc1ccc(Oc2ccc(C(F)(F)F)cn2)cc1` (stereo not given), with “inactive”; and `CCc1cnc(C(=O)O)c(C(=O)O)c1`, with “inactive”. As to `CCOC(C)OCC`, the Potency entry was “inactive”.

As to `C/C(=C(\CCO)SS/C(CCO)=C(\C)N(C=O)Cc1cnc(C)nc1N)N(C=O)Cc1cnc(C)nc1N`, the Potency result was “inactive”. With `Nc1ccc(F)cc1F`, the Potency entry is “inactive”. With `CCCCCCCCCCCCSCCOCCO`, the Potency result was “inactive”.

With `CC(=O)CC/C=C(\C)CC/C=C(\C)CC/C=C(\C)CCC=C(C)C`, the Potency entry is “inactive”. In the case of `COC(=O)/C=C/C(C)=C\C=C\C(C)=C\C=C\C=C(C)\C=C\C=C(C)\C=C\C(=O)O`, the Potency result was “inactive”. In the case of `CCOCCn1c(N2CCCN(C)CC2)nc2ccccc21` it was “inactive”. In the case of `O=C(OCCCCCOC(=O)c1ccccc1)c1ccccc1` it was “inactive”; in that of `CCCC1CCCC(=O)O1` (stereo not given), “inactive”. Then `C(/C=C/C=C/Nc1ccccc1)=Nc1ccccc1`, with “inactive”; and `CCCCCCCCCC(C)C=O` (stereo not given), with “inactive”; and `CC(C)CCCCCOC(=O)CS`, with “inactive”.
